In PubChem BioAssay (EPA / NIEHS) one finds outcome and AC50 data, which are given here for three compounds.

The AC50 is the midpoint of the concentration-response curve, whichever way the signal moves.

The target of assay [1] is Transcription factor E2F1 (Homo sapiens) (UniProt Q01094). The assay is described as follows: ATG_E2F_CIS: Attagene CIS-FACTORIAL HepG2 Assay for human E2F Transcription Factor 1 (AID 2282935). Conditions: HepG2 Attagene cis-reporter, E2F reporter RNA transcripts; actives raise or lower the signal. In outline:
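Measures reporter transcript levels via RT-PCR with capillary electrophoresis detection in HepG2 cells harboring cis-regulated reporter units; 24 h post-dose; bidirectional curve fitting with DMSO as baseline.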

Assay [2] is described as follows: ATG_E_Box_CIS: Attagene CIS-FACTORIAL HepG2 Assay for human Enhancer Box (E-box) (AID 2282936). The conditions noted are these: HepG2 E-box cis-reporter transcription, actives raise or lower the signal. The method in brief:
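First, HepG2 cells receive multiple cis-regulated reporter constructs by transient transfection. Next, chemicals are applied for 24 h. Finally, reporter mRNA is quantified via RT-PCR and capillary electrophoresis, with DMSO as baseline.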

Assay [3] in a line: ATG_M_61_CIS: Attagene CIS-FACTORIAL HepG2 Assay for M61 Transcription Factor (Internal Marker) (AID 2282937). Conditions: HepG2 Attagene CIS-FACTORIAL M61 internal marker reporter; actives raise or lower the signal. In outline:
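Using transiently transfected HepG2 liver cells, reporter transcript levels were assessed 24 h post-dosing by RT-PCR and capillary electrophoresis. Changes in either direction were fitted relative to DMSO controls.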

The nature of assay [4]: ATG_EGR_CIS: Attagene CIS-FACTORIAL HepG2 Assay for human Early Growth Response 1 (EGR1) (AID 2282938). Conditions: HepG2 Attagene CIS-FACTORIAL EGR reporter mRNA; actives raise or lower the signal. In outline:
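Fluorescent capillary-electrophoresis signal of reporter cDNA fragments serves as read-out. HepG2 cells bear transiently transfected cis-promoter reporter units and are exposed 24 h; gain- or loss-of-signal is fitted against DMSO.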

The nature of assay [5]: ATG_M_19_CIS: Attagene CIS-FACTORIAL HepG2 Assay for M19 Transcription Factor (Internal Marker) (AID 2282939). Conditions: HepG2 Attagene CIS-FACTORIAL M19 internal marker reporter; actives raise or lower the signal. The method in brief: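 Readout: fluorescent reporter-transcript fragments by capillary electrophoresis after RT-PCR. Human HepG2 liver cells carried transfected MRTU constructs reporting endogenous transcription-factor activity; exposure 24 h. Gain or loss of signal fitted relative to DMSO.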

A short description of assay [6]: ATG_ERE_CIS: Attagene CIS-FACTORIAL HepG2 Assay for Estrogen Response Element (ERE) (AID 2282940). Conditions: HepG2 ERE cis-reporter, Attagene RNA transcript; actives raise or lower the signal. In outline:
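Readout: reporter mRNA induction by RT-PCR, FAM-labelled primer extension, HpaI digestion and capillary electrophoresis, 24 h after dosing transfected HepG2 cells. Endogenous transcription factors act on cis-element-regulated reporters. Gain or loss fitted against DMSO.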

Assay [7] can be described thus: ATG_Ets_CIS: Attagene CIS-FACTORIAL HepG2 Assay for human Erythroblast Transformation Specific (ETS) (AID 2282941). Conditions: HepG2 ETS cis-reporter transcription, actives raise or lower the signal. The method in brief:
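After transient cis-reporter transfection, HepG2 cells receive test chemical for 24 h. Reporter mRNA levels, measured by RT-PCR and capillary electrophoresis fluorescence, are analysed bidirectionally relative to the DMSO baseline.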

Assay [8] deals with Hepatocyte nuclear factor 3-beta (Homo sapiens) (UniProt Q9Y261). The assay is described as follows: ATG_FoxA2_CIS: Attagene CIS-FACTORIAL HepG2 Assay for human Forkhead box A2 (FOXA2) (AID 2282942). The conditions noted are these: HepG2 cis-reporter transcription factor activity, 24 h; actives raise or lower the signal. In outline: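 Fluorescence signal of reporter cDNA fragments, separated by capillary electrophoresis, reflects endogenous transcription factor activity in transfected HepG2 after 24 h. Both increases and decreases fitted against DMSO.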

Assay [9] can be described thus: ATG_FoxO_CIS: Attagene CIS-FACTORIAL HepG2 Assay for human Forkhead box O (FoxO) (AID 2282943). Conditions: HepG2 Attagene cis-reporter, FoxO element, mRNA; actives raise or lower the signal. The method in brief:
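HepG2 cells transiently transfected with cis-element-driven reporter units report endogenous FoxO activity. After 24 h chemical exposure, reporter mRNA quantified by RT-PCR, fluorescent labeling, HpaI digestion and capillary electrophoresis; bidirectional fit versus DMSO.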

Assay [10] in a line: ATG_GATA_CIS: Attagene CIS-FACTORIAL HepG2 Assay for human GATA Binding Protein (AID 2282944). The conditions noted are these: HepG2 GATA cis-element reporter, Attagene multiplex mRNA; actives raise or lower the signal. In outline: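 Read-out: fluorescent reporter mRNA fragments resolved by capillary electrophoresis after RT-PCR. Human liver HepG2 cells carried transiently transfected cis-regulated reporter constructs; chemicals incubated 24 h; gain or loss of signal fitted relative to DMSO.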

Assay [11] can be described thus: ATG_GLI_CIS: Attagene CIS-FACTORIAL HepG2 Assay for human Zinc Finger Protein GLI1 (AID 2282945). The conditions noted are these: HepG2, Attagene cis-factorial reporter mRNA, GLI element; actives raise or lower the signal. The method in brief: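 Transiently transfected HepG2 cells report endogenous transcription factor activity via cis-element-driven reporter units. After 24 h compound exposure, reporter mRNA was measured by RT-PCR with capillary electrophoresis; bidirectional fitting against DMSO baseline.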

Assay [12] is described as follows: ATG_ISRE_CIS: Attagene CIS-FACTORIAL HepG2 Assay for human Interferon Regulatory Factor 1 (IRF1) binding to an Interferon-Stimulated Response Element (ISRE) (AID 2282948). The conditions noted are these: HepG2 ISRE cis-reporter (Attagene), mRNA transcription readout; actives raise or lower the signal. The method in brief:
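Quantitation relies on labelled RT-PCR fragments separated by capillary electrophoresis. Human HepG2 cells bearing cis-promoter reporter constructs were treated 24 h; DMSO served as baseline for bidirectional fitting.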

A short description of assay [13]: ATG_M_32_CIS: Attagene CIS-FACTORIAL HepG2 Assay for M32 Transcription Factor (Internal Marker) (AID 2282949).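 Further: background control marker of the multiplexed CIS panel rather than a real target.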 Conditions: HepG2 Attagene cis-factorial M32 reporter, mRNA; actives raise or lower the signal. In outline: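 Internal background marker read-out: RT-PCR/capillary electrophoresis fluorescence of reporter transcripts from transiently transfected HepG2 cells after 24 h chemical exposure. Activity fitted bidirectionally relative to DMSO negative control.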

A short description of assay [14]: ATG_M_06_CIS: Attagene CIS-FACTORIAL HepG2 Assay for M06 Transcription Factor (Internal Marker) (AID 2282950). The conditions noted are these: HepG2 Attagene CIS-FACTORIAL M06 internal marker reporter; actives raise or lower the signal. The method in brief: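 Terse: HepG2, transient MRTU transfection (FuGene 6), 24 h dosing; total RNA, oligo(dT) RT, PCR, FAM label, HpaI cut, capillary electrophoresis; bidirectional fit vs DMSO baseline; background-control endpoint.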

Assay [15] concerns the target Hypoxia-inducible factor 1-alpha (Homo sapiens) (UniProt Q16665). Briefly: ATG_HIF1a_CIS: Attagene CIS-FACTORIAL HepG2 Assay for human Hypoxia Inducible Factor 1 (HIF1A) (AID 2282951). Conditions: HepG2 Attagene cis-factorial HIF1a reporter transcription; actives raise or lower the signal. In outline: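 Endogenous-TF cis reporter readout, human HepG2 cells, 24 h incubation; mRNA detected via RT-PCR and capillary electrophoresis fluorescence; DMSO-normalised bidirectional fitting.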

For assay [16], the target named is Hepatocyte nuclear factor 6 (Homo sapiens) (UniProt Q9UBC0). The assay is described as follows: ATG_HNF6_CIS: Attagene CIS-FACTORIAL HepG2 Assay for human Hepatocyte Nuclear Factor 6 (HNF6) (AID 2282952). Conditions: HepG2 Attagene cis-factorial HNF6 reporter transcription; actives raise or lower the signal. The method in brief:
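Transiently transfected HepG2 cells expressing cis-regulated reporter transcription units were exposed to chemical for 24 h in a 24-well format. Reporter transcript abundance was determined by fluorescence capillary electrophoresis.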

In assay [17] the target is Heat shock factor protein 1 (Homo sapiens) (UniProt Q00613). The assay is described as follows: ATG_HSE_CIS: Attagene CIS-FACTORIAL HepG2 Assay for human Heat Shock Transcription Factor 1 (HSE) (AID 2282953). The conditions noted are these: HepG2 HSE cis-reporter, Attagene RNA transcription; actives raise or lower the signal. In outline: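 Read-out: fluorescence of reporter-specific RT-PCR fragments separated by capillary electrophoresis. HepG2 carrying transfected cis-element reporter units; 24 h dosing; activity fitted in both directions relative to DMSO baseline.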

A short description of assay [18]: ATG_MRE_CIS: Attagene CIS-FACTORIAL HepG2 Assay for human Metal Responsive Element (MRE) (AID 2282954). The conditions noted are these: HepG2 MRE cis-reporter transcription, Attagene multiplex; actives raise or lower the signal. The method in brief:
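Fluorescent reporter fragments separated by capillary electrophoresis give mRNA induction for the MRE unit after 24 h treatment of transfected HepG2 cells. Endogenous transcription-factor activity is read; DMSO serves as negative control and baseline.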

In assay [19] the target is Bile acid receptor (Homo sapiens) (UniProt Q96RI1). The assay is described as follows: ATG_IR1_CIS: Attagene CIS-FACTORIAL HepG2 Assay for human Nuclear Receptor Subfamily 1 Group H Member 4 (NR1H4), IR1 submotif (AID 2282946). The conditions noted are these: IR1 reporter transcription, actives raise or lower the signal. In outline: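 HepG2 cells transiently transfected with multiple cis-promoter-driven reporter units to measure endogenous transcription factor activity; 24 h exposure. Reporter mRNA read by RT-PCR, FAM labelling, HpaI digestion and capillary electrophoresis. Bidirectional fit versus DMSO.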

A short description of assay [20]: ATG_GRE_CIS: Attagene CIS-FACTORIAL HepG2 Assay for human Glucocorticoid Response Elements (GRE) (AID 2282947). Conditions: HepG2 GRE cis-reporter, Attagene multiplex mRNA; actives raise or lower the signal. In outline:
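Endogenous transcription factor activity is read through cis-element reporter constructs transiently transfected into HepG2 cells. After 24 h treatment, labelled RT-PCR products are resolved by capillary electrophoresis; DMSO sets baseline for bidirectional curve fitting.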

Where “and” joins values, the source holds several entries; their conditions need not be identical. Equal values may be shown once. Some compounds were tested as several samples or in several runs, with calls that do not always agree. Calls of active or inactive are those of the source. How the source made its calls: active means hit-call score of the fitted dose curve at least 0.9, where 1 is the maximum; inactive means score below 0.9.

Chain of Bile acid receptor (Homo sapiens) (Q96RI1 whole entry, looked up): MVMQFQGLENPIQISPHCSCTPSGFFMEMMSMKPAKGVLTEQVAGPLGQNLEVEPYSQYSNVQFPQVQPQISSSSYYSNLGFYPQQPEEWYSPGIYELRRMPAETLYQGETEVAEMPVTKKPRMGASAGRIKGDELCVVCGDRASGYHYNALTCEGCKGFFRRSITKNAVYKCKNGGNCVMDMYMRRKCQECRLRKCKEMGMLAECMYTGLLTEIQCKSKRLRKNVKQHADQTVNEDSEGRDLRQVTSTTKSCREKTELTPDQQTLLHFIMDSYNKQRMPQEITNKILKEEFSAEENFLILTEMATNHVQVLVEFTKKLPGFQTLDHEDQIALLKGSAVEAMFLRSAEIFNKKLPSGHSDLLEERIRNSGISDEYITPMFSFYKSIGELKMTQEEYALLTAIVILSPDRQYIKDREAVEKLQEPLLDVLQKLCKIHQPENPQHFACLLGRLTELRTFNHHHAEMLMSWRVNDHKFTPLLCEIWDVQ
Chain of Heat shock factor protein 1 (Homo sapiens) (Q00613 whole entry, looked up, the tested form may be a part): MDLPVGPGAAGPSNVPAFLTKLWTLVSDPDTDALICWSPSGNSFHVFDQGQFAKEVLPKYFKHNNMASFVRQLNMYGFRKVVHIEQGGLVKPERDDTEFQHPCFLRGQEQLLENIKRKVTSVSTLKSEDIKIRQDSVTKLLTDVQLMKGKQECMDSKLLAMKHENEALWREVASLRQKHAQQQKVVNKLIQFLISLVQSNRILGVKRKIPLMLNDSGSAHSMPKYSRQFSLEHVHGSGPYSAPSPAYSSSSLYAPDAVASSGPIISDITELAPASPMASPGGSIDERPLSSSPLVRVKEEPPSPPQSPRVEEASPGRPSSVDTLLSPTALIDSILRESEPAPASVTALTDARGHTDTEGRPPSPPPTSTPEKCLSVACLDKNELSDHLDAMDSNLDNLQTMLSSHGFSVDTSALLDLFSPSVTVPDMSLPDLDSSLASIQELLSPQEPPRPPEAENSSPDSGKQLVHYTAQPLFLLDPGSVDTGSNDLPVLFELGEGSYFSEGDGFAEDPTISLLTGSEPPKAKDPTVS
Chain of Transcription factor E2F1 (Homo sapiens) (Q01094 whole entry, looked up): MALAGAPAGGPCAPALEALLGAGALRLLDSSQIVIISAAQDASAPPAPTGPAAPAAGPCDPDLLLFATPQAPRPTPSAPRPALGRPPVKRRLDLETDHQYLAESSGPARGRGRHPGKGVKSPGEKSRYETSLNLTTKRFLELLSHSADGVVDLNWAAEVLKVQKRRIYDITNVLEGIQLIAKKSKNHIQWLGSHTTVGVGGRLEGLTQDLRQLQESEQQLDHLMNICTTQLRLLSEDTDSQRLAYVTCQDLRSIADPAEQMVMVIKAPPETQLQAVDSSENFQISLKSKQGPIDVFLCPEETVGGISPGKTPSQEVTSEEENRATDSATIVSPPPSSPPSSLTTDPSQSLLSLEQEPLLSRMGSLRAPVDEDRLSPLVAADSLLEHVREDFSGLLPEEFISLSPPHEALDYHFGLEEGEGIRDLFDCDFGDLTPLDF
Chain of Hypoxia-inducible factor 1-alpha (Homo sapiens) (Q16665 whole entry, looked up): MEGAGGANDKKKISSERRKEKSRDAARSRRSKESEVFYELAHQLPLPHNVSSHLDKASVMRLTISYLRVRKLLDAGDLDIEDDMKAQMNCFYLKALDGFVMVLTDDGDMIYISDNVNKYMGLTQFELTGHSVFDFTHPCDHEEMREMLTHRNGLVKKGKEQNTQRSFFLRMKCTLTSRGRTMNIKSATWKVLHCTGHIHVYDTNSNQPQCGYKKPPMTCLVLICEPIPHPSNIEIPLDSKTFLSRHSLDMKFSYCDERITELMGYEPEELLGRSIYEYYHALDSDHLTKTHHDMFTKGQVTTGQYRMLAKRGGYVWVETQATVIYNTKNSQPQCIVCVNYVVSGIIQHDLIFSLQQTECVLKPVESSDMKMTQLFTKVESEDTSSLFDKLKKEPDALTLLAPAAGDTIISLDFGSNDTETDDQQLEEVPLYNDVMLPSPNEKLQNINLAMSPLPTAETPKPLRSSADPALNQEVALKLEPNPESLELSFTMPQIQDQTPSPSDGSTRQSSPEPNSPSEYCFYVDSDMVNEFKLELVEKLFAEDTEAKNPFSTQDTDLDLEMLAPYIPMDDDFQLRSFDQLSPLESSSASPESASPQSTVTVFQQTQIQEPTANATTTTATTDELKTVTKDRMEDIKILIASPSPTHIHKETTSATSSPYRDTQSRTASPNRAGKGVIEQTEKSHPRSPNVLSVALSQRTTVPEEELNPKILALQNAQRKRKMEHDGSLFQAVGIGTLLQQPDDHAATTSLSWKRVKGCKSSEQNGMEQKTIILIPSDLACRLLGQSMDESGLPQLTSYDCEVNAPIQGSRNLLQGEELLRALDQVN
Chain of Hepatocyte nuclear factor 3-beta (Homo sapiens) (Q9Y261 whole entry, looked up, the tested form may be a part): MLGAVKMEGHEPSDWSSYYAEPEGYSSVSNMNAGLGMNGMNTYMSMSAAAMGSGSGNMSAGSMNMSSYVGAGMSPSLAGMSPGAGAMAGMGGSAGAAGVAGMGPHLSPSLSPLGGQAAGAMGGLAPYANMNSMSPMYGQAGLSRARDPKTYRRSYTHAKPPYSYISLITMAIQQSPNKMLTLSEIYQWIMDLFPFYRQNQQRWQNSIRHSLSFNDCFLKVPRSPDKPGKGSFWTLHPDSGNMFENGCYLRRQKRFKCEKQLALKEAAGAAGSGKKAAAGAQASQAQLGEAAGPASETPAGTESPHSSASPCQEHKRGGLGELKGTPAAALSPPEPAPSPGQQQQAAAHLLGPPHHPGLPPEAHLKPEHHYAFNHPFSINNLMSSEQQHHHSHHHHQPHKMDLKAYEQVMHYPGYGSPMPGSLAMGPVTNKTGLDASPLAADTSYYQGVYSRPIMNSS
Chain of Hepatocyte nuclear factor 6 (Homo sapiens) (Q9UBC0 whole entry, looked up): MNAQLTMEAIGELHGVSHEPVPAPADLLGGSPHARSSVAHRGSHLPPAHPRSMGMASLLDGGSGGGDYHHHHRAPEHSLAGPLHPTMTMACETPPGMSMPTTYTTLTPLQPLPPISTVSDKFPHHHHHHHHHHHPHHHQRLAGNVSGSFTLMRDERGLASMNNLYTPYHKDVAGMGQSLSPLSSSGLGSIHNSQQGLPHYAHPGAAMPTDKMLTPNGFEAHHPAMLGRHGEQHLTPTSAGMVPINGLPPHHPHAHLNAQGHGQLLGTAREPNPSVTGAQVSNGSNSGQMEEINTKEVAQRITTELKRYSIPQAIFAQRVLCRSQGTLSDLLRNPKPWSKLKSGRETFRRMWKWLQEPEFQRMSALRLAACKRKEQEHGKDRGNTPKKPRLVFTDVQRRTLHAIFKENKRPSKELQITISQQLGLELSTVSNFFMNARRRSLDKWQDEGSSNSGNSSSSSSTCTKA

In the case of `ClC1=C(Cl)C(Cl)(Cl)C(Cl)=C1Cl`, the call in [1], in assay [2], in [3], in [5], in [6] and in assay [8] was inactive. In addition, the compound was classed as inactive in assay [9], in assay [10], in assay [13], in assay [14], in assay [15] and in [16]. In addition, the AC50 was 6.36 µM (active) in [2]; 17.8 µM (active) and 6.6 µM (active) in assay [4]; 17.7 µM (active) and 16.2 µM (active) in assay [7]; 16.1 µM (active) in [9]; 11.1 µM (active) and 6.27 µM (active) in assay [11]; 14.6 µM (active) and 11.1 µM (active) in [12]. In addition, the AC50 is 8.06 µM (active) in assay [16]; 8.88 µM (active) and 5.39 µM (active) in assay [17]; 20.2 µM (active) and 6.9 µM (active) in assay [18].

For `c1ccc2cc3c(ccc4ccccc43)cc2c1`, the outcome in [1], in assay [2], in assay [3], in assay [4], in assay [5] and in assay [7] was inactive. The result in assay [8], in assay [9], in assay [11], in assay [19], in assay [12] and in assay [13] was inactive. The result in assay [14], in [15], in assay [17] and in assay [18] was inactive. Further, the AC50 in assay [2] is 1.59 µM (active) and 4.58 µM (active) and 2.65 µM (active); in assay [4], 2.26 µM (active); in [6] it was 2.82 µM (active) [middle of 4 runs]; in assay [19] it was 621 nM (active) and 25.4 µM (active) and 1.92 µM (active); in assay [15], 3.05 µM (active) and 2.3 µM (active); in assay [17], 120 µM (active).

Consider `O=C1OC2(c3ccccc31)c1cc(Br)c(O)c(Br)c1Oc1c2cc(Br)c(O)c1Br`, for which the result in assay [1], in assay [2], in assay [3], in assay [4], in [5] and in [6] was inactive. Further, the compound was called inactive in [7], in [8], in assay [9], in [11], in assay [19] and in assay [20]. Moreover, the call in assay [12], in assay [13], in [14], in assay [15], in assay [17] and in assay [18] was inactive. Besides, the values for the AC50 in [2], in assay [4] and in assay [18] were 62.7 µM (active), 62.3 µM (active) and 76.3 µM (active), respectively.
